Assay results as given in PubChem BioAssay (Tox21).
Where “and” joins values, the source holds several entries; their conditions need not be identical. Identical values can stand only once. Inconclusive results are not listed. Where a call stands in place of a potency, no number is given. More than one record can exist for a structure, and the calls need not agree. Calls of active or inactive are those of the source. Unless noted, the call rests on the fitted dose curve; in most records, active means well fitted curve in the direction sought with a large enough effect in the repeat runs; inconclusive means weak or mixed curves; inactive means no such curve, though single readings can be large; an effect the other way counts as inactive or inconclusive.

How the values were obtained:
[1] = qHTS assay to identify aromatase inhibitors - cell viability counter screen (AID 743084);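 further: cells stimulated with testosterone during compound exposure; nearly all actives have a fitted effect of over 55% in size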
[2] = qHTS assay to identify small molecule that activate the aryl hydrocarbon receptor (AhR) signaling pathway - cell viability counter screen (AID 743086); further: nearly all actives have a fitted effect of over 45% in size; further: potency means the concentration at half of the fitted maximal effect
Procedure, shortened: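 HepG2-AhR-luc (HG2L7.5c1) cells, 4000/well, treated 24 h at 37 C with compound; viability measured as CellTiter-Fluor fluorescence after 30 min in the same wells as the luciferase read.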

[3] = target: Peroxisome proliferator-activated receptor gamma (Homo sapiens) (UniProt P37231); experiment: qHTS assay to identify small molecule agonists of the peroxisome proliferator-activated receptor gamma (PPARg) signaling pathway (AID 743094; active means well fitted activation curve with a large enough effect in the signal ratio in the repeat runs, not every such curve was filed as active; the % refers to the signal ratio)
Chain of Peroxisome proliferator-activated receptor gamma (Homo sapiens) (P37231 whole entry, looked up): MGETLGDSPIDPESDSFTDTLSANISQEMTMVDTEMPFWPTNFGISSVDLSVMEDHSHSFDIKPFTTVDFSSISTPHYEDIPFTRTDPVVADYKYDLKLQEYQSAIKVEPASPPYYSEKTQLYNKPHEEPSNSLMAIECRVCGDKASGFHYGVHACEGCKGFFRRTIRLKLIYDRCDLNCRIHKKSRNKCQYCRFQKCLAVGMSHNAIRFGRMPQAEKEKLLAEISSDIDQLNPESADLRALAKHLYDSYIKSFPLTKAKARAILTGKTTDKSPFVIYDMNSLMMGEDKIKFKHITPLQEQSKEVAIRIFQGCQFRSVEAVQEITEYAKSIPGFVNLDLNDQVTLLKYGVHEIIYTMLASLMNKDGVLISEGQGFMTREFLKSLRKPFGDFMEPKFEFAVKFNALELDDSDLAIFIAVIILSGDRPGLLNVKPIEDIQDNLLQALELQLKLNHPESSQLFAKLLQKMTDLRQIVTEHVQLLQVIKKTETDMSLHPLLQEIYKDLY
Procedure, shortened: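 Quantitative HTS agonist mode: stable HEK293H line with UAS-beta-lactamase reporter under PPARg control, 17 h compound exposure at 37C, fluorescence after 1 h FRET substrate loading at room temperature.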

[4] = target: Peroxisome proliferator-activated receptor gamma (Homo sapiens) (UniProt P37231); experiment: qHTS assay to identify small molecule antagonists of the peroxisome proliferator-activated receptor gamma (PPARg) signaling pathway (AID 743191; calls by dose curve; further: series mostly up to about 63 µM; nearly all actives have a fitted effect of over 30% in size)
Procedure, shortened: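 GeneBLAzer PPARg UAS-bla HEK293H cells, 5 h post-plating, exposed to compounds 17 h at 37C. LiveBLAzer B/G FRET substrate added for 1 h at room temperature; beta-lactamase reporter read by fluorescence intensity.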

[5] = qHTS assay to identify small molecule antagonists of the peroxisome proliferator-activated receptor gamma (PPARg) signaling pathway - cell viability counter screen (AID 743194); further: nearly all actives have a fitted effect of over 55% in size
Procedure, shortened: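 Cytotoxicity counter screen in PPARg-bla HEK293H cells, same wells as reporter assay. Compounds plus 50 nM rosiglitazone (final) for 17 h at 37 C, then viability read by CellTiter-Glo luminescence.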

[6] = qHTS assay for small molecule agonists of the antioxidant response element (ARE) signaling pathway (AID 743202; active means well fitted activation curve with a large enough effect in the signal ratio in the repeat runs, not every such curve was filed as active; the % refers to the signal ratio; further: potency means the concentration at half of the fitted maximal effect)
Procedure, shortened: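 Agonist mode reporter screen: HepG2 cells with ARE-controlled beta-lactamase are incubated with test compounds for 16 h at 37 C, and beta-lactamase activity is measured as fluorescence of cleaved B/G FRET substrate.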

[7] = qHTS assay for small molecule agonists of the antioxidant response element (ARE) signaling pathway - cell viability counter screen (AID 743203; calls by dose curve; further: nearly all actives have a fitted effect of over 55% in size; further: potency means the concentration at half of the fitted maximal effect)
Procedure, shortened: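 Seeded at 2,000 cells/well, ARE-bla HepG2 cells were incubated 5 hrs before compound addition. After 16 hrs of treatment at 37C with 5% CO2, CellTiter-Glo reagent was added and luminescence read 30 min later.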

[8] = qHTS assay for small molecule activators of the heat shock response signaling pathway - cell viability counter screen (AID 743209); further: nearly all actives have a fitted effect of over 50% in size
Procedure, shortened: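 First, HSE-bla HeLa cells were seeded at 1500 cells/well and kept overnight at 37 C. Next, compounds were pinned in and incubated 5 h. After the FRET substrate step, CellTiter-Glo was added and luminescence read 30 min later.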

[9] = qHTS assay for small molecule activators of the heat shock response signaling pathway (AID 743210; active means well fitted activation curve with a large enough effect in the signal ratio in the repeat runs, with a control signal flat, not every such curve was filed as active; the % refers to the signal ratio;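 further: HeLa cells with beta-lactamase reporter driven by heat shock elements; series mostly up to about 63 µM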)
Procedure, shortened: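 Quantitative high-throughput format using an engineered HeLa line in which heat shock response elements drive beta-lactamase; after 5 h with compound, cells received a B/G FRET substrate and fluorescence was read.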

[10] = target: Peroxisome proliferator-activated receptor delta (Homo sapiens) (UniProt Q03181); experiment: qHTS assay to identify small molecule agonists of the peroxisome proliferator-activated receptor delta (PPARd) signaling pathway (AID 743212; calls by dose curve)
Chain of Peroxisome proliferator-activated receptor delta (Homo sapiens) (Q03181 whole entry, looked up): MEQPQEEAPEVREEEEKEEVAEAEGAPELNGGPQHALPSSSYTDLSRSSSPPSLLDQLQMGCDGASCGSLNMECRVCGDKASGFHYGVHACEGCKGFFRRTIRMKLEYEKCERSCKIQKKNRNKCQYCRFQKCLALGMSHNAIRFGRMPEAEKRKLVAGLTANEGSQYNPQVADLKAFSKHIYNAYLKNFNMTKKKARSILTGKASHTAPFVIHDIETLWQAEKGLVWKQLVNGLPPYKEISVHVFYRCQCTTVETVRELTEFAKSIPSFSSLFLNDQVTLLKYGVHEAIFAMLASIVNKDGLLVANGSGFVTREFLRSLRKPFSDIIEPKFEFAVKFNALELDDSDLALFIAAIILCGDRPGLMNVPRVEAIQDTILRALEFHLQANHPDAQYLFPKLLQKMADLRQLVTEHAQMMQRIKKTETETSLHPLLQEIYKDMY
Procedure, shortened: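 Quantitative high-throughput agonist screen in a HEK293H beta-lactamase reporter line under UAS control. Compounds in DMSO, at 37 C. Fluorescence read after 2 h with FRET substrate at room temperature.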

[11] = qHTS assay to identify small molecule antagonists of the peroxisome proliferator-activated receptor delta (PPARd) signaling pathway - cell viability counter screen (AID 743213); further: nearly all actives have a fitted effect of over 50% in size
Procedure, shortened: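 PPARd-bla HEK293H cells (3000/well) got compound plus 300 nM L165041 agonist for 17 h at 37 C. Viability in the same wells came from CellTiter-Glo luminescence after 30 min at room temperature.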

[12] = target: Peroxisome proliferator-activated receptor delta (Homo sapiens) (UniProt Q03181); experiment: qHTS assay to identify small molecule antagonists of the peroxisome proliferator-activated receptor delta (PPARd) signaling pathway (AID 743215; active means well fitted inhibition curve with a large enough effect in the signal ratio in the repeat runs, not every such curve was filed as active; the % refers to the signal ratio;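 further: cells stimulated with agonist L165041 at 300 nM final during compound exposure; series mostly up to about 62 µM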)
Procedure, shortened: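 Inhibition of L165041-driven (300 nM final) PPARd signaling is scored in HEK293H UAS-bla cells. Exposure lasts 17 h at 37 C; beta-lactamase activity is then read by FRET substrate fluorescence after 2 h at room temperature.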

[13] = target: Bile acid receptor (Homo sapiens) (UniProt Q96RI1); experiment: qHTS assay to identify small molecule antagonists of the farnesoid-X-receptor (FXR) signaling pathway (AID 743217; active means well fitted inhibition curve with a large enough effect in the signal ratio in the repeat runs, not every such curve was filed as active; the % refers to the signal ratio)
Chain of Bile acid receptor (Homo sapiens) (Q96RI1 whole entry, looked up): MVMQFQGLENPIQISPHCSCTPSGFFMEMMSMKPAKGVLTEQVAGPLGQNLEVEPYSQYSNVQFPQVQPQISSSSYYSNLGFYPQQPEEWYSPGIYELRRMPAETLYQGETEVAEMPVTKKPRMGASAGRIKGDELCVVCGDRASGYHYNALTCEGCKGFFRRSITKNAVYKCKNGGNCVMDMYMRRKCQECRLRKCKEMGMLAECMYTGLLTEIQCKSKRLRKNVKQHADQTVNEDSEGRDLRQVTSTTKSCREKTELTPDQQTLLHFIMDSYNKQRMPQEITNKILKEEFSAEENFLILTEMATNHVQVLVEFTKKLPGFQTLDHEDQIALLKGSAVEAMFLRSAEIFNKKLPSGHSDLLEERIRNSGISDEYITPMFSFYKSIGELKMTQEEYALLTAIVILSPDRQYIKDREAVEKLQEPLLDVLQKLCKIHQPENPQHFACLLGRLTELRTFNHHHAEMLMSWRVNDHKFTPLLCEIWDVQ
Procedure, shortened: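 Antagonist mode against 50 uM (final) chenodeoxycholic acid stimulation in FXR-bla HEK 293T cells, 16 h at 37 °C. Inhibition detected as reduced beta-lactamase activity via LiveBLAzer B/G FRET fluorescence after 2 h at room temperature.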

[14] = qHTS assay to identify small molecule agonists of the farnesoid-X-receptor (FXR) signaling pathway - cell viability counter screen (AID 743218); further: nearly all actives have a fitted effect of over 45% in size
Procedure, shortened: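 Cytotoxicity counter-screen run in parallel, same wells: FXR-UAS-bla HEK 293T cells dosed 16 h at 37 C, viability read by CellTiter-Glo luminescence after 30 min at room temperature.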

[15] = target: Bile acid receptor (Homo sapiens) (UniProt Q96RI1); experiment: qHTS assay to identify small molecule agonists of the farnesoid-X-receptor (FXR) signaling pathway (AID 743220; active means well fitted activation curve with a large enough effect in the signal ratio in the repeat runs, not every such curve was filed as active; the % refers to the signal ratio)
Procedure, shortened: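 Beta-lactamase reporter under UAS control in GeneBLAzer FXR HEK 293T cells (5000/well) measured with LiveBLAzer FRET substrate after 2 h at room temperature. Compound exposure lasted 16 h at 37C.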

[16] = qHTS assay to identify small molecule antagonists of the farnesoid-X-receptor (FXR) signaling pathway - cell viability counter screen (AID 743221; active means well fitted cell-killing curve with a large enough effect in the repeat runs, not every such curve was filed as active; further: nearly all actives have a fitted effect of over 50% in size)
Procedure, shortened: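 In GeneBLAzer FXR-UAS-bla HEK 293T cells stimulated with 50 uM chenodeoxycholic acid (final), compounds acted for 16 h at 37 C. Viability was assessed afterwards by CellTiter-Glo luminescence.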

[17] = target: Vitamin D3 receptor (Homo sapiens) (UniProt P11473); experiment: qHTS assay to identify small molecule agonists of the vitamin D receptor (VDR) signaling pathway (AID 743222; calls by dose curve)
Chain of Vitamin D3 receptor (Homo sapiens) (P11473 whole entry, looked up): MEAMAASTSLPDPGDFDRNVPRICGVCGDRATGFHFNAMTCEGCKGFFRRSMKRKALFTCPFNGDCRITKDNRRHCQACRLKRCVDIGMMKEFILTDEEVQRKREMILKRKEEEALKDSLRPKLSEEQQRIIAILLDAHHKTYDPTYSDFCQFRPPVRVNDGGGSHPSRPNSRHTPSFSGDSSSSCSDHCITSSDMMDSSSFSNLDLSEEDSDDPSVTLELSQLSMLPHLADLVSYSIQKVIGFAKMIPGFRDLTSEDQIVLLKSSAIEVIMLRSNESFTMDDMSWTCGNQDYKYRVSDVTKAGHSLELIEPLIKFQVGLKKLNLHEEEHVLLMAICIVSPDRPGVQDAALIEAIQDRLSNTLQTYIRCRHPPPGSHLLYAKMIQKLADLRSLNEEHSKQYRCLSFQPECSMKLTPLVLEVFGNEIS
Procedure, shortened: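 Quantitative HTS agonist-mode screen: compounds in DMSO were pin-transferred onto VDR-bla cells and incubated 16 h at 37C, 5% CO2. Reporter activity was detected with LiveBLAzer B/G FRET substrate after 2 h at room temperature.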

[18] = target: Vitamin D3 receptor (Homo sapiens) (UniProt P11473); experiment: qHTS assay to identify small molecule antagonists of the vitamin D receptor (VDR) signaling pathway (AID 743223; active means well fitted inhibition curve with a large enough effect in the signal ratio in the repeat runs, not every such curve was filed as active; the % refers to the signal ratio)
Procedure, shortened: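 Agonist 1alpha,25-dihydroxyvitamin D3 (3 nM in well) was added with each compound to VDR-bla cells preincubated 4 h. Cells stood 16 h at 37C, then FRET substrate 2 h at room temperature; fluorescence intensity recorded.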

[19] = target: Aryl hydrocarbon receptor (Homo sapiens) (UniProt P35869); experiment: qHTS assay to identify small molecule that activate the aryl hydrocarbon receptor (AhR) signaling pathway (AID 743085); further: nearly all actives have a fitted effect of over 15% in size; further: potency means the concentration at half of the fitted maximal effect;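 on activation: HG2L7.5c1 human HepG2 liver cells with stably integrated DRE-driven firefly reporter; series mostly up to about 70 µM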
Chain of Aryl hydrocarbon receptor (Homo sapiens) (P35869 whole entry, looked up): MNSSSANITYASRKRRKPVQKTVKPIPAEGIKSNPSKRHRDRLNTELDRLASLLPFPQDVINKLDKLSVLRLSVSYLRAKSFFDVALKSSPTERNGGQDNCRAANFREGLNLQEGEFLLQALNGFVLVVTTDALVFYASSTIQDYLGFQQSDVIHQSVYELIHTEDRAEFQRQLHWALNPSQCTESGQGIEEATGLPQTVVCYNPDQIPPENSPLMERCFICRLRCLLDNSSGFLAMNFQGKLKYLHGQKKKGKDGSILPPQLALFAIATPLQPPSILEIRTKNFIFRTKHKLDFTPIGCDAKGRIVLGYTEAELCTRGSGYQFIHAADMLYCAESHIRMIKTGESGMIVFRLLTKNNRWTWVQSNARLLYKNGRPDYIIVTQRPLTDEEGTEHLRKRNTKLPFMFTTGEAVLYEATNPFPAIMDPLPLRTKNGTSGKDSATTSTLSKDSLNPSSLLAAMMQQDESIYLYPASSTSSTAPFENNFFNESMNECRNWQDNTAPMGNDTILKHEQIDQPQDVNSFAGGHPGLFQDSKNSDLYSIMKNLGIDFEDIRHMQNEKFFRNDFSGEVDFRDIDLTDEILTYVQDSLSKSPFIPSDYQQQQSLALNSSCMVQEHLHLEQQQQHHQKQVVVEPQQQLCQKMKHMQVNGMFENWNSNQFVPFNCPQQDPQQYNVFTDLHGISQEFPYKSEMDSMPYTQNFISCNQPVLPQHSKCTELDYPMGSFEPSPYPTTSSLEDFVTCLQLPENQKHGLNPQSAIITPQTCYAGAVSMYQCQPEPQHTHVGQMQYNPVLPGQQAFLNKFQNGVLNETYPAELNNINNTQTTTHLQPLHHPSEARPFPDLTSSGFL
Procedure, shortened: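 24 h compound exposure, 37C, HepG2-derived HG2L7.5c1 cells with DRE-responsive luciferase. Readouts: fluorescence viability, then luminescence at room temperature after 30 min.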

[20] = qHTS assay to identify small molecule agonists of the peroxisome proliferator-activated receptor delta (PPARd) signaling pathway - cell viability counter screen (AID 743211); further: nearly all actives have a fitted effect of over 55% in size
Procedure, shortened: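 Luminescent ATP viability assay (CellTiter-Glo, 30 min RT) in UAS-bla HEK293H cells carrying the PPAR delta reporter construct, 3000 cells/well, after a 17 h compound treatment at 37 C.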

Structure (SMILES) | Potency [1] | Potency [2] | Potency [3] | Potency [4] | Potency [5] | Potency [6] | Potency [7] | outcome [8] | outcome [9] | outcome [10] | Potency [11] | outcome [12] | Potency [13] | Potency [14] | outcome [15] | outcome [16] | outcome [17] | Potency [18] | Potency [19] | Potency [20]
O=C(O)CN(CC(=O)O)CC(=O)O | inactive | inactive | inactive | inactive | inactive | 55.3 µM (active) and inactive | inactive | inactive | inactive | inactive | inactive | inactive | inactive | inactive | inactive | inactive | inactive | inactive |  | 
CCc1cc(C(N)=S)ccn1 |  | inactive |  |  | inactive |  | inactive | inactive |  |  | inactive |  |  | inactive |  |  | inactive | inactive |  | 
CCCCCCCC(=O)OCC(O)CO (stereo unspecified) | inactive | inactive |  | inactive | inactive |  | inactive | inactive |  | inactive | inactive | inactive |  | inactive |  |  |  |  | inactive | inactive
NC(=O)N/N=C/c1ccc([N+](=O)[O-])o1 | inactive | inactive and 62.9 µM [cytotoxic] (active) |  |  | inactive | inactive and 11.9 µM (active) | inactive and 54.5 µM (active) | inactive |  | inactive | inactive |  |  | inactive |  | inactive | inactive | inactive | inactive and 19.3 µM (active) | 
Cc1cccc(Nc2cc(Cl)nc(SCC(=O)O)n2)c1C | inactive | inactive |  | inactive | inactive |  | inactive | inactive |  |  | inactive |  |  | inactive |  | inactive | inactive | inactive | inactive | inactive
Cc1cnc(NC(=O)C2=C(O)c3ccccc3S(=O)(=O)N2C)s1 | inactive | inactive |  | inactive | inactive |  | inactive | inactive |  | inactive | inactive | inactive | inactive |  | inactive | inactive |  |  | inactive and 61.1 µM (active) | inactive
NC(=O)c1ccc([N+](=O)[O-])cc1Cl | inactive | inactive |  | inactive | inactive | inactive | inactive | inactive |  | inactive | inactive | inactive | inactive | inactive | inactive |  | inactive | inactive |  | 
CCn1cc(C(=O)O)c(=O)c2ccc(C)nc21 | inactive | inactive |  | inactive | inactive |  | inactive | inactive | inactive | inactive | inactive | inactive | inactive | inactive | inactive |  | inactive | inactive |  | 
c1ccc2[nH]c(-c3cscn3)nc2c1 | inactive | inactive |  | inactive | inactive | inactive | inactive | inactive | inactive | inactive | inactive | inactive | inactive | inactive | inactive | inactive | inactive | inactive |  | inactive
